From PubChem BioAssay (NCATS)
Records with an inconclusive call do not appear. Where a call stands in place of a potency, no number is given. Active and inactive are the calls of the source. Calls follow the shape of the dose curve; as a rule, active = well fitted curve in the direction sought with a large enough effect; inconclusive = small, poorly fitted or top-dose-only effect, or another doubt; inactive = no such curve, though single readings can be large; an effect the other way counts as inactive or inconclusive.

Columns and labels:
[1] = molecular target: Aldehyde dehydrogenase, mitochondrial (Homo sapiens) (UniProt P05091); assay: qHTS for Inhibitors of the Aldehyde Dehydrogenase Family (ALDH2) Primary screen (AID 2061308); also: nearly all actives have a fitted effect of over 55% in size
[2] = molecular target: Retinaldehyde dehydrogenase 3 (Homo sapiens) (UniProt P47895); assay: qHTS for Inhibitors of the Aldehyde Dehydrogenase Family (ALDH1A3) Primary screen (AID 2061315)

Compound | Potency [1] | Potency [2]
COc1ccc(NS(=O)(=O)c2ccccc2)cc1NS(=O)(=O)c1ccccc1 | inactive | inactive
Cc1cc(-c2nnc3n2CCCCC3)c(C)n1-c1ccncc1 | inactive | inactive
O=C1c2ccccc2C(=O)N1Cc1ccncc1 | inactive | inactive
CCCn1c(-c2ccc(F)cc2)nc2c(NCCN3CCCCC3)nc(C)nc21 | inactive | inactive
CCc1nnc(NS(=O)(=O)c2ccc(NC(=S)NC(=O)/C=C/c3ccc(F)cc3)cc2)s1 | inactive | inactive
COc1cccc(CNc2ccc(S(=O)(=O)Nc3nc(C)cs3)cc2)c1O | inactive | inactive
COc1cccc(NC(=S)N2CCN(c3ccc(Cl)cc3Cl)CC2)n1 | inactive | inactive
O=C(Nc1ncc(Cc2cccc(C(F)(F)F)c2)s1)c1ccc(-c2cccc([N+](=O)[O-])c2)o1 | inactive | inactive
CC1(C)CCCC2(C)C1C(OC(=O)/C=C/C=C/C=O)C=C1COC(=O)C12O (stereo not drawn) | inactive | inactive
CCOC(=O)/C=C/c1cc(F)c(S(=O)(=O)N2CCN(S(=O)(=O)c3ccc4c(c3)OCCO4)CC2)cc1F | inactive | inactive
CCOc1ccccc1-c1nnc2n1N=C(c1ccc(OC)c(OC)c1)CS2 | inactive | inactive
COc1cc2ncnc(N(C)Cc3cccs3)c2cc1-c1ccc2c(c1)OCO2 | inactive | inactive
O=[N+]([O-])c1ccc(CSc2nc3ncc(Br)cc3[nH]2)cc1 | inactive | inactive
Cc1cc2c(cc1C1(c3ccc(C(=O)O)cc3)CC1)C(C)(C)CCC2(C)C | inactive | inactive
